This passage reports growth inhibition results from PubChem BioAssay (NCI).

About 79,000 compounds went through this panel and 15% of them were active in at least one assay; those are over-represented in the sample as a whole. A number with no mark means an inactive call. Calls of active or inactive are those of the source. Cut-off read from the data, not from the text of the source: active = growth inhibition above about 70%; inactive = the rest.

A short description of assay [1]: NCI Yeast Anticancer Drug Screen. Data for the rad50 strain (AID 155).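 Note: 0% = growth of vehicle-only cultures of the same strain.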 The note with it: S. cerevisiae rad50 strain growth inhibition, active compounds read high. The essentials: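 Readout: growth inhibition relative to vehicle-treated cultures. Compound exposure was carried out in a genetically defined yeast strain deficient in DNA damage repair.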
Assay [2] can be described thus: NCI Yeast Anticancer Drug Screen. Data for the mec2-1 strain (AID 157). The note with it: S. cerevisiae mec2-1 strain, active compounds read high. A digest of the protocol: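 Readout is yeast growth inhibition, normalised to vehicle-treated controls, in the mec2-1 strain exposed to compound.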
Assay [3] in a line: NCI Yeast Anticancer Drug Screen. Data for the sgs1 mgt1 strain (AID 161).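 Note: 0% = growth of cultures given vehicle only.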 The note with it: S. cerevisiae sgs1 mgt1 strain, active compounds read high. A digest of the protocol:
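Compounds are added to genetically altered yeast, and growth is compared with cultures given vehicle alone to give percent inhibition.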

A short description of assay [4]: NCI Yeast Anticancer Drug Screen. Data for the cln2 rad14 strain (AID 165).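 Note: 0% = growth equal to vehicle treated cultures.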 The note with it: S. cerevisiae cln2 rad14 strain, active compounds read high. The essentials:
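Relative to vehicle controls, growth inhibition of compound-treated cln2 rad14 yeast was recorded.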

Assay [5] is described as follows: NCI Yeast Anticancer Drug Screen. Data for the bub3 strain (AID 167). The note with it: S. cerevisiae bub3 mutant strain, active compounds read high. The essentials: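 Readout: yeast growth inhibition, expressed relative to vehicle-only wells. The test organism is a mutant strain from a panel with lesions in DNA repair or checkpoint genes.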
A short description of assay [6]: NCI Yeast Anticancer Drug Screen. Data for the mlh1 rad18 strain (AID 175). The note with it: S. cerevisiae mlh1 rad18 strain growth inhibition, active compounds read high. The essentials:
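Test agents were incubated with a yeast strain of defined genotype (DNA damage repair defect). Inhibition of growth was derived by comparison with vehicle-exposed cultures.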

Setting [7] is: at 5.0 µM (retest, dose inferred, filed as 0.5).
[8] abbreviates: at 50.0 µM (retest, dose inferred, filed as 5.0).

Turning to `COc1c(Br)c(=O)n(C)c(=O)n1C`, the growth inhibition in assay [1] (setting [7]) is -11%; in assay [1] (setting [8]) it was 99% (active); in assay [1] (at 50.0 µM), 89% (active); in assay [2] (setting [7]), -10%; in assay [2] (setting [8]), 99% (active); in assay [2] (at 50.0 µM), 87.8% (active). Also, the growth inhibition in assay [3] (setting [7]) is -29%; in assay [3] (setting [8]), 98% (active); in assay [3] (at 50.0 µM) it was 91.2% (active); in assay [4] (setting [7]) it was -4%; in assay [4] (setting [8]), 99% (active); in assay [4] (at 50.0 µM), 88.3% (active). Also, the growth inhibition in assay [5] (setting [7]) was -26%; in assay [5] (setting [8]) it was 99% (active); in assay [5] (at 50.0 µM) it was 89.2% (active); in assay [6] (setting [7]) it was -11%; in assay [6] (setting [8]), 99% (active); in assay [6] (at 50.0 µM), 89% (active).
Consider `Cc1ccc(OC/C=C/c2ccc(Cl)cc2)cc1`, for which the growth inhibition is -2% in assay [1] (setting [7]); 75% (active) in assay [1] (setting [8]); 77.2% (active) in assay [1] (at 50.0 µM); 0% in assay [2] (setting [7]); 88% (active) in assay [2] (setting [8]); 53.1% in assay [2] (at 50.0 µM). Moreover, the growth inhibition in assay [3] (setting [7]) was 16%; in assay [3] (setting [8]), 91% (active); in assay [3] (at 50.0 µM) it was 85.2% (active); in assay [4] (setting [7]), -2%; in assay [4] (setting [8]), 84% (active); in assay [4] (at 50.0 µM), 65%. The growth inhibition is 2% in assay [5] (setting [7]); 86% (active) in assay [5] (setting [8]); 67.4% in assay [5] (at 50.0 µM); 5% in assay [6] (setting [7]); 90% (active) in assay [6] (setting [8]); 85.2% (active) in assay [6] (at 50.0 µM).
For the molecule `Cc1ccccc1N=NC(C(=O)c1ccccc1)C(=O)c1ccccc1`, the growth inhibition in assay [1] (setting [7]) is 7%; in assay [1] (setting [8]), 94% (active); in assay [1] (at 50.0 µM), 93.2% (active); in assay [2] (setting [7]), -14%; in assay [2] (setting [8]) it was 96% (active); in assay [2] (at 50.0 µM), 94% (active). Also, the growth inhibition in assay [3] (setting [7]) is 15%; in assay [3] (setting [8]), 93% (active); in assay [3] (at 50.0 µM), 92.2% (active); in assay [4] (setting [7]), 3%; in assay [4] (setting [8]), 95% (active); in assay [4] (at 50.0 µM), 90% (active). Further, the growth inhibition is 5% in assay [5] (setting [7]); 97% (active) in assay [5] (setting [8]); 92.8% (active) in assay [5] (at 50.0 µM); -8% in assay [6] (setting [7]); 97% (active) in assay [6] (setting [8]); 91.8% (active) in assay [6] (at 50.0 µM).
With `CC(C)(C)c1cc(C(c2cc3c(cc2O)OCO3)N2CCOCC2)cc(C(C)(C)C)c1O` (stereo not drawn), the growth inhibition was 87% (active) in assay [1] (setting [7]); 95% (active) in assay [1] (setting [8]); 69.9% in assay [1] (at 50.0 µM); 59% in assay [2] (setting [7]); 97% (active) in assay [2] (setting [8]); 64.6% in assay [2] (at 50.0 µM). Further, the growth inhibition in assay [3] (setting [7]) is 99% (active); in assay [3] (setting [8]), 95% (active); in assay [3] (at 50.0 µM) it was 72.2% (active); in assay [4] (setting [7]) it was 52%; in assay [4] (setting [8]), 96% (active); in assay [4] (at 50.0 µM), 57.7%. Moreover, the growth inhibition in assay [5] (setting [7]) was 68%; in assay [5] (setting [8]), 96% (active); in assay [5] (at 50.0 µM), 63%; in assay [6] (setting [7]) it was 69%; in assay [6] (setting [8]) it was 97% (active); in assay [6] (at 50.0 µM) it was 7.8%.
With `CN(C)CCOC1(CC2CCCCC2)CCC(C(C)(C)C)CC1` (stereo not drawn), the growth inhibition in assay [1] (setting [7]) is -9%; in assay [1] (setting [8]), 100% (active); in assay [1] (at 50.0 µM), 99% (active); in assay [2] (setting [7]) it was -17%; in assay [2] (setting [8]), 99% (active); in assay [2] (at 50.0 µM), 99% (active). The growth inhibition in assay [3] (setting [7]) is -6%; in assay [3] (setting [8]), 99% (active); in assay [3] (at 50.0 µM), 99.4% (active); in assay [4] (setting [7]), 11%; in assay [4] (setting [8]), 100% (active); in assay [4] (at 50.0 µM), 99.5% (active). Besides, the growth inhibition in assay [5] (setting [7]) is -1%; in assay [5] (setting [8]), 100% (active); in assay [5] (at 50.0 µM), 98.9% (active); in assay [6] (setting [7]), 14%; in assay [6] (setting [8]), 100% (active); in assay [6] (at 50.0 µM), 99.3% (active).
With `O=C(NCCc1c(-c2ccccc2)[nH]c2ccccc12)C(F)(F)C(F)(F)F`, the growth inhibition in assay [1] (setting [7]) was 21%; in assay [1] (setting [8]), 21%; in assay [1] (at 50.0 µM), 86.5% (active); in assay [2] (setting [7]), 1%; in assay [2] (setting [8]), 1%; in assay [2] (at 50.0 µM) it was 91% (active). The growth inhibition in assay [3] (setting [7]) was 33%; in assay [3] (setting [8]), 33%; in assay [3] (at 50.0 µM) it was 84.8% (active); in assay [4] (setting [7]), 4%; in assay [4] (setting [8]), 4%; in assay [4] (at 50.0 µM) it was 81.6% (active). Besides, the growth inhibition in assay [5] (setting [7]) is 5%; in assay [5] (setting [8]) it was 5%; in assay [5] (at 50.0 µM), 79% (active); in assay [6] (setting [7]), 23%; in assay [6] (setting [8]), 23%; in assay [6] (at 50.0 µM), 30.1%.
